According to PubChem BioAssay (Tox21):
“And” between values parts separate entries of the source, which are not always exact repeats. Equal entries are not always repeated. Inconclusive results are not listed. A call without a number means that no potency is given here. Where a structure was tested more than once in an assay, its records may differ in their call. The source made the active and inactive calls. Unless noted, calls follow the shape of the dose curve; as a rule, active = well fitted cell-killing curve with a large enough effect in the repeat runs; inconclusive = weak or mixed curves, or effect the other way; inactive = no such curve, though single readings can be large or run the other way.

target: Peroxisome proliferator-activated receptor delta (Homo sapiens) (UniProt Q03181); assay: qHTS assay to identify small molecule antagonists of the peroxisome proliferator-activated receptor delta (PPARd) signaling pathway (AID 743215; active = well fitted inhibition curve with a large enough effect in the signal ratio in the repeat runs, not every such curve was filed as active; the % refers to the signal ratio;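 also: cells stimulated with agonist L165041 at 300 nM final during compound exposure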); conditions: HEK293H PPARd-UAS-bla, beta-lactamase FRET ratio, antagonist, 17 h; series mostly up to 62 µM; ratio activity, negative = inhibition: at the top concentration
Sequence (Q03181 whole entry, looked up): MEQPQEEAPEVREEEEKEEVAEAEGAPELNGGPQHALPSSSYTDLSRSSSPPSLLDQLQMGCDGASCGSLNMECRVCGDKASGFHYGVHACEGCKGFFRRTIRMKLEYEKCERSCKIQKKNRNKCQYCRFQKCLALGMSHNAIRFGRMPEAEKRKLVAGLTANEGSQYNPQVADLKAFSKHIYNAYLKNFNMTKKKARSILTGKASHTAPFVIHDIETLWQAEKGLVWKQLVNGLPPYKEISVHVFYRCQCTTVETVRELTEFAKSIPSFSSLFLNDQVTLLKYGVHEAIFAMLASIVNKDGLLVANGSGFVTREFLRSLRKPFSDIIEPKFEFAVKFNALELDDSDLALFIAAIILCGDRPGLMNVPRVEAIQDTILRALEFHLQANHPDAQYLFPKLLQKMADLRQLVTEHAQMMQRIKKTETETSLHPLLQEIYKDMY
How it was run: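 HEK293H UAS-bla, PPARd; agonist L165041 300 nM final with cpd in DMSO; 37 C 17 h; FRET substrate, RT 2 h; fluorescence intensity.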

| SMILES | Potency | ratio activity, negative = inhibition |
| --- | --- | --- |
| CC1=CC(=O)CC(C)(C)C1 | inactive |  |
| CS(=O)(=O)c1ccc(Cl)cc1 | inactive |  |
| OB(O)O | inactive |  |
| CC(COCC(C)OC(=O)c1ccccc1)OC(=O)c1ccccc1 (stereo not given) |  | 1.18% (inactive) |
| C=CC(=O)NCOCCCC |  | -0.427% [at 80.4 µM] (inactive) |
| C1CCCNCC1 | inactive |  |
| COc1ccc2cc3[n+](cc2c1OC)CCc1cc2c(cc1-3)OCO2 | inactive |  |
| COC(=O)CCCCC(=O)OC | inactive |  |
| COC(=O)/C=C\C(=O)OC | inactive |  |
| Nc1cccc(N)n1 | inactive |  |
| OCC(CO)(CO)CO | inactive |  |
| Oc1ccc(Cc2ccccc2O)cc1 | inactive |  |

target: Bile acid receptor (Homo sapiens) (UniProt Q96RI1); assay: qHTS assay to identify small molecule antagonists of the farnesoid-X-receptor (FXR) signaling pathway (AID 743217; active = well fitted inhibition curve with a large enough effect in the signal ratio in the repeat runs, not every such curve was filed as active; the % refers to the signal ratio); conditions: HEK293T FXR-UAS-bla, beta-lactamase ratio, CDCA-stimulated, 16 h; series mostly up to 62.6 µM; activity change, negative = inhibition: at the top concentration
Sequence (Q96RI1 whole entry, looked up): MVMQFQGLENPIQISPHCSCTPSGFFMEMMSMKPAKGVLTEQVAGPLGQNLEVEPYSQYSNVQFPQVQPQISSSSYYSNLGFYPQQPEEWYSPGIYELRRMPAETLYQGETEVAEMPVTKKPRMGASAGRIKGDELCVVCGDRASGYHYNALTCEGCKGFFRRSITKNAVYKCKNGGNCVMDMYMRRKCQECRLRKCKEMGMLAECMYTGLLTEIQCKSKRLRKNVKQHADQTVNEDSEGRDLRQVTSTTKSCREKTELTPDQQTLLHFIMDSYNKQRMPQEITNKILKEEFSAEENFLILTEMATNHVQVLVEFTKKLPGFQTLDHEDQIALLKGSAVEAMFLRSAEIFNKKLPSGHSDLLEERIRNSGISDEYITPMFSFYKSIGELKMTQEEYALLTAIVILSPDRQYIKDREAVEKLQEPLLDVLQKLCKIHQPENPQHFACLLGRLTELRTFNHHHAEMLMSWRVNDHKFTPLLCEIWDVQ
How it was run: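 GeneBLAzer FXR-UAS-bla HEK 293T, CDCA-stimulated (50 uM final). Compound treatment 16 h, 37 °C. Detection: beta-lactamase cleavage of B/G FRET substrate, fluorescence.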

| SMILES | Potency | activity change, negative = inhibition |
| --- | --- | --- |
| OB(O)O | inactive |  |
| CC(=O)OCc1ccc2c(c1)OCO2 | inactive |  |
| CCCCCCCCCCCCCC(=O)O |  | -0.851% (inactive) |
| O=Cc1ccc(CO)o1 | inactive |  |
| CC(COCC(C)OC(=O)c1ccccc1)OC(=O)c1ccccc1 (stereo not given) | inactive |  |
| CC(C)c1ccc(C(C)C)cc1 | inactive |  |
| CCCCC(=O)O | inactive |  |
| COc1ccc2cc3[n+](cc2c1OC)CCc1cc2c(cc1-3)OCO2 | inactive |  |
| COc1ccc([C@@H]2CC(=O)c3c(O)cc(O[C@@H]4O[C@H](CO[C@@H]5O[C@@H](C)[C@H](O)[C@@H](O)[C@H]5O)[C@@H](O)[C@H](O)[C@H]4O)cc3O2)cc1OC |  | 10.4% (inactive) |
| COC(=O)CCCCC(=O)OC | inactive |  |
| NC(N)=S | inactive |  |
| Oc1ccc(Cc2ccccc2O)cc1 |  | 0.914% [at 81.1 µM] (inactive) |

test system: not listed separately; assay: qHTS assay to identify small molecule agonists of the farnesoid-X-receptor (FXR) signaling pathway - cell viability counter screen (AID 743218); conditions: FXR-bla HEK293T viability, CellTiter-Glo luminescence, 16 h; series mostly up to 62.6 µM; viability change, negative = cytotoxic: at the top concentration; also: nearly all actives have a fitted effect of over 45% in size; also: potency is read from the fitted curve at half-maximal effect
How it was run: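 Parallel cytotoxicity test: compound-treated (16 h, 37 C) HEK 293T FXR-bla reporter cells were lysed with CellTiter-Glo and luminescence recorded.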

| SMILES | viability change, negative = cytotoxic | Potency |
| --- | --- | --- |
| CC1=CC(=O)CC(C)(C)C1 | 7.83% (inactive) |  |
| Clc1cccc(Cl)c1NC1=NCCN1 | -11.4% (inactive) |  |
| CC1(C)C(=O)N(Cl)C(=O)N1Cl |  | inactive |
| CCCCCCCC(=O)O | 10.3% (inactive) |  |
| O=C1O[C@H]([C@H](O)CO)C(O)=C1O |  | inactive |
| CS(=O)(=O)c1ccc(Cl)cc1 |  | inactive |
| OB(O)O | 7.39% (inactive) |  |
| CC(=O)OCc1ccc2c(c1)OCO2 |  | inactive |
| CCCCCCCCCCCCCC(=O)O |  | inactive |
| CC1(C)[C@@H](O[C@H]2O[C@H](C(=O)O)[C@@H](O)[C@H](O)[C@H]2O[C@@H]2O[C@H](C(=O)O)[C@@H](O)[C@H](O)[C@H]2O)CC[C@]2(C)[C@H]3C(=O)C=C4[C@@H]5C[C@@](C)(C(=O)O)CC[C@]5(C)CC[C@@]4(C)[C@]3(C)CC[C@@H]12 |  | inactive |
| Cc1ccncc1 |  | inactive |
| O=Cc1ccc(CO)o1 | 9.42% (inactive) |  |
| CC(=O)Nc1ccc(CC(=O)O)cc1 |  | inactive |
| COc1cc(NC(=O)CC(C)=O)c(OC)cc1Cl |  | inactive |
| CC(COCC(C)OC(=O)c1ccccc1)OC(=O)c1ccccc1 (stereo not given) | 9.69% (inactive) |  |
| CC(C)c1ccc(C(C)C)cc1 |  | inactive |
| CCN(CC)CCNC(=O)c1ccc(N)cc1 |  | inactive |
| O=C(NCC1CCCCN1)c1cc(OCC(F)(F)F)ccc1OCC(F)(F)F (stereo not given) |  | inactive |
| C[n+]1ccn(CCO)c1 | 23% (inactive) |  |

| SMILES | viability change, negative = cytotoxic | Potency |
| --- | --- | --- |
| C=CC(=O)NCOCCCC | -8.98% (inactive) |  |
| O=[N+]([O-])c1cc(C(F)(F)F)ccc1Cl |  | inactive |
| CCCCC(=O)O |  | inactive |
| C1CCCNCC1 |  | inactive |
| COc1ccc2cc3[n+](cc2c1OC)CCc1cc2c(cc1-3)OCO2 | -14.1% [at 81.1 µM] (inactive) |  |
| Nc1nc(N)c2nc(-c3ccccc3)c(N)nc2n1 |  | inactive |
| COc1ccc([C@@H]2CC(=O)c3c(O)cc(O[C@@H]4O[C@H](CO[C@@H]5O[C@@H](C)[C@H](O)[C@@H](O)[C@H]5O)[C@@H](O)[C@H](O)[C@H]4O)cc3O2)cc1OC |  | inactive |
| CCCN(CCC)C(=O)SCC |  | inactive |
| CC/C(C)=N/O |  | inactive |
| CC/C=C(\C(=O)N[C@@H]1C(=O)N2C(C(=O)OCOC(=O)C(C)(C)C)=C(COC(N)=O)CS[C@H]12)c1csc(N)n1 |  | inactive |
| COC(=O)CCCCC(=O)OC | 7.6% (inactive) |  |
| C[Si](C)(C)N[Si](C)(C)C |  | inactive |
| COC(=O)/C=C\C(=O)OC |  | inactive |
| O=C1C(N(CO)C(=O)NCO)N(CO)C(=O)N1CO (stereo not given) |  | inactive |
| NC(N)=S |  | inactive |
| c1cnc2c(c1)ccc1cccnc12 |  | inactive and 1.55 µM (active) |
| Nc1cccc(N)n1 |  | inactive |
| OCC(CO)(CO)CO |  | inactive |
| Oc1ccc(Cc2ccccc2O)cc1 |  | inactive |

target: Bile acid receptor (Homo sapiens) (UniProt Q96RI1); assay: qHTS assay to identify small molecule agonists of the farnesoid-X-receptor (FXR) signaling pathway (AID 743220; active = well fitted activation curve with a large enough effect in the signal ratio in the repeat runs, not every such curve was filed as active; the % refers to the signal ratio; also: potency is read from the fitted curve at half-maximal effect); conditions: HEK293T FXR-UAS-bla, beta-lactamase FRET ratio, 16 h; series mostly up to 62.6 µM; activation: at the top concentration
How it was run: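 Beta-lactamase reporter under UAS control in GeneBLAzer FXR HEK 293T cells (5000/well) measured with LiveBLAzer FRET substrate after 2 h at room temperature. Compound exposure lasted 16 h at 37C.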

| SMILES | Potency | activation |
| --- | --- | --- |
| OB(O)O | inactive |  |
| CC(=O)OCc1ccc2c(c1)OCO2 | inactive |  |
| CCCCCCCCCCCCCC(=O)O | inactive |  |
| O=Cc1ccc(CO)o1 | inactive |  |
| CC(COCC(C)OC(=O)c1ccccc1)OC(=O)c1ccccc1 (stereo not given) | inactive |  |
| CC(C)c1ccc(C(C)C)cc1 | inactive |  |
| CCCCC(=O)O | inactive |  |
| COc1ccc2cc3[n+](cc2c1OC)CCc1cc2c(cc1-3)OCO2 |  | -1.02% (inactive) |
| Nc1nc(N)c2nc(-c3ccccc3)c(N)nc2n1 | 49.5 µM (active) and 21.1 µM (active) |  |
| COc1ccc([C@@H]2CC(=O)c3c(O)cc(O[C@@H]4O[C@H](CO[C@@H]5O[C@@H](C)[C@H](O)[C@@H](O)[C@H]5O)[C@@H](O)[C@H](O)[C@H]4O)cc3O2)cc1OC | inactive |  |
| COC(=O)CCCCC(=O)OC | inactive |  |
| NC(N)=S | inactive |  |
| Oc1ccc(Cc2ccccc2O)cc1 | inactive |  |
